36 compounds from PubChem BioAssay AID933 (National Center for Advancing Translational Sciences (NCATS), 2007) can be followed below.

Records with an inconclusive call do not appear. A number with no mark means an inactive call. Activity calls are given as the source filed them. Calls come from the whole dose curve; as a rule, active = well fitted activation curve with a large enough effect in the signal ratio, with a control signal flat; inconclusive = small, poorly fitted or top-dose-only effect, or a change in a side signal; inactive = flat fitted curve, though single readings scatter; the % refers to the signal ratio.
Potency is the fitted concentration of half-maximal effect.

The test deals with Thyrotropin receptor (Homo sapiens) (UniProt P16473). The test can be described thus: Secondary Concentration-Response Assay for Agonists of the Thyroid Stimulating Hormone Receptor: HTRF Activity Detection. For activation: % of control where 0% means no effect. Conditions: HEK293-TSHR cells, cAMP HTRF ratio, 30 min; series mostly up to 91.7 µM; activation: at the top concentration. The procedure, abridged: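 cAMP accumulation was detected by antibody-based HTRF, excitation 330 nm, emissions 615 and 660 nm. Compounds acted for 30 min at room temperature on stably TSHR-transfected HEK 293 cells, with phosphodiesterase inhibitor RO 20-1724 (100 uM) in the medium.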
Thyrotropin receptor (Homo sapiens), sequence (P16473 whole entry, looked up): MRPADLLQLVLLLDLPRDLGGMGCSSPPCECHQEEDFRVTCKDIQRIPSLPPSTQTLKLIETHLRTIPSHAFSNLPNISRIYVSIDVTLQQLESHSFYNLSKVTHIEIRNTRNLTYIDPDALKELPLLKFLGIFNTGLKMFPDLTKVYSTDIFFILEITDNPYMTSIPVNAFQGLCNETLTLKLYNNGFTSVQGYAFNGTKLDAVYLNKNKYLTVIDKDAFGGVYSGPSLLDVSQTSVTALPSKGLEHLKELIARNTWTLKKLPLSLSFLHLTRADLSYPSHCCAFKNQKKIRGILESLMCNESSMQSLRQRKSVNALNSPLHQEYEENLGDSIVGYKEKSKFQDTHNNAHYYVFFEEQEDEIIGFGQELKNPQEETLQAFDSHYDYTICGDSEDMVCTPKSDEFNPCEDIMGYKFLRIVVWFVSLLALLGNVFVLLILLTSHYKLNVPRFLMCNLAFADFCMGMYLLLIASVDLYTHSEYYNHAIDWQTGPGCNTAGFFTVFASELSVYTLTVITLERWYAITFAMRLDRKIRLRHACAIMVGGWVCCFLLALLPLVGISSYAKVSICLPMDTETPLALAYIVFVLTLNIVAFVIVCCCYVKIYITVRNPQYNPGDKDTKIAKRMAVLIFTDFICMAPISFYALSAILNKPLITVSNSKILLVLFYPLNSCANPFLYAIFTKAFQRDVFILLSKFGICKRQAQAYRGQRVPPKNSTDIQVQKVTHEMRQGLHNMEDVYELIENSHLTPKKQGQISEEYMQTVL
(In TR-FRET formats the signal depends on donor and acceptor labels being close together.)
Consider `COc1ccc(C2Nc3ccccc3C(=O)N2c2ccc(Cl)cc2)cc1COc1ccc(NC(C)=O)cc1` (stereo unspecified), for which the “activation” value is 8.76%.

`O=C1c2ccccc2NC(c2ccc(O)cc2)N1Cc1ccco1` (stereo unspecified): the Potency entry was “inactive”.

Consider `CC1(C)CC(=O)C2=C(C1)OC(N)=C(C#N)C2CCc1ccccc1` (stereo unspecified), for which the activation is -0.482% [at 0.00035 µM].

As for `CCCC(=O)C1=C(SCC)CC(C)(C)C(C(=O)OC)C1=O` (stereo unspecified), the activation was 0.0277% [at 0.00035 µM].

For the compound `Cc1cc(C)nc(N(C#N)CC(=O)N2CCC(C(N)=O)CC2)n1`, the activation is 1.28% [at 0.00035 µM].

With `COc1ccc(C2Nc3ccccc3C(=O)N2c2ccc(C)cc2)cc1COc1ccccn1` (stereo unspecified), the “activation” value is 2%.

On to `CCSCCOC(=O)C1=C(C)N(C)C(=O)NC1c1cc(OC)ccc1OC` (stereo unspecified), for which the activation is 1.56% [at 0.00035 µM].

On to `Cc1ccccc1-n1nc(C)c2cc(C(=O)N3CCN(S(=O)(=O)c4ccc(F)cc4)CC3)sc21`, for which the activation is 0.202% [at 0.00035 µM].

Turning to `COc1ccc(C(=O)N(Cc2ccccc2)Cc2cccs2)c(O)c1`, the Potency was 28.2 µM (active).

For `CCOC(=O)COc1c(OC)cc(Cl)cc1C1Nc2ccccc2C(=O)N1c1ccc(F)cc1` (stereo unspecified), the “activation” value is 0.758%.

In the case of `COc1ccc(O)c(C2Nc3ccccc3C(=O)N2Cc2ccccc2)c1` (stereo unspecified), the “activation” value was 4.83%.

As to `COc1cc(C2Nc3ccccc3C(=O)N2c2ccccc2)c(Br)cc1OCC(=O)O` (stereo unspecified), the “activation” value is 0.259%.

For `CCCN1C(=O)c2ccccc2NC1c1cc(OC)c(OC)c(OC)c1` (stereo unspecified), the “activation” value is 1.24%.

`Cc1noc(/C=C/c2ccco2)c1S(=O)(=O)N1CCC(C(=O)NCc2ccco2)CC1`: the activation was -0.595% [at 0.00035 µM].

As for `COc1ccc(C2Nc3ccccc3C(=O)N2Cc2ccco2)cc1COc1ccccc1` (stereo unspecified), the “activation” value was 2.37%.

As to `COc1ccc(C2Nc3ccccc3C(=O)N2Cc2ccccc2)cc1COc1ccc(F)cc1` (stereo unspecified), the “activation” value was 16.4%.

`COc1ccc(C2Nc3ccccc3C(=O)N2Cc2cccnc2)cc1COc1ccc(NC(C)=O)cc1` (stereo unspecified): the Potency was 35.5 µM (active).

For `O=C(c1ccc(Br)o1)N(Cc1ccccc1)c1ccccn1`, the activation is 0.801% [at 0.00035 µM].

`CC1(C)CC2CC(C)(CN2S(=O)(=O)c2ccc(N)cc2)C1` (stereo unspecified): the activation was -0.162% [at 0.00035 µM].

For `COc1ccc(N2C(=O)c3ccccc3NC2c2ccc(OC)c(COc3ccc(NC(C)=O)cc3)c2)cc1` (stereo unspecified), the “activation” value is 3.72%.

`Cc1cc(Cl)c(S(=O)(=O)Nc2ccc3c(c2)OCO3)cc1OCC(N)=O`: the activation is -1.33% [at 0.00035 µM].

Consider `Cc1ccc(C2Nc3ccccc3C(=O)N2Cc2ccco2)cc1` (stereo unspecified), for which the “activation” value was 0.603%.

Take `COc1cccc(CN2C(=O)c3ccccc3NC2c2ccc(OC)c(COc3ccc(NC(C)=O)cc3)c2)c1` (stereo unspecified): the Potency was 6.31 µM (active).

Regarding `COc1cc2c(N3CCOCC3)cc(O)c(CC(=O)Nc3ccccc3)c2cc1OC`, the activation is 0.478% [at 0.00035 µM].

As to `Cc1cc(-n2c(C)cc(C(=O)CSc3nnnn3-c3ccc(Cl)cc3)c2C)no1`, the activation was 1.18% [at 0.00035 µM].

Regarding `O=C(CN1C(=O)NC2(CCCCC2)C1=O)NCCC1=CCCCC1`, the activation is 1.34% [at 0.00035 µM].

As for `O=C(CSc1nc2scc(-c3ccco3)c2c(=O)n1-c1ccccc1)N1CCOCC1`, the activation was -0.79% [at 0.00035 µM].

For `Cc1onc(-c2ccccc2Cl)c1C(=O)Nc1ccc(-n2nncc2-c2ccco2)cc1`, the activation was 0.344% [at 0.00035 µM].

On to `COc1ccc(C2Nc3ccccc3C(=O)N2Cc2ccco2)cc1` (stereo unspecified), for which the Potency entry was “inactive”.

With `CCN(CC)CCN1C(=O)c2ccccc2NC1c1ccc(F)cc1` (stereo unspecified), the “activation” value was 0.986%.

For the compound `Cc1occc1-c1nnc(SCC(=O)NCc2ccco2)n1CC(C)C`, the activation was 0.131% [at 0.00035 µM].

Turning to `COc1ccc(C2Nc3ccc(NC(C)=O)cc3C(=O)N2Cc2cccc(Cl)c2)cc1COc1ccc(NC(C)=O)cc1` (stereo unspecified), the Potency was 7.94 µM (active).

`COc1ccc(CN(Cc2ccccc2)C(C)=O)cc1COc1ccc(NC(C)=O)cc1`: the “activation” value is 5.35%.

`CC1(c2ccccn2)Nc2ccccc2-c2nc3ccccc3n21` (stereo unspecified): the activation is -0.34% [at 0.00035 µM].

Consider `CC1(C)c2ccccc2N2CCC(=O)NC21/C=C/c1ccco1` (stereo unspecified), for which the activation is 0.369% [at 0.00035 µM].

Consider `COc1ccc2c(c1OC)C(=O)N1c3ccccc3C(=O)N(Cc3ccco3)C21` (stereo unspecified), for which the “activation” value is 18.7%.
